Screens deposited in PubChem by National Center for Advancing Translational Sciences (NCATS).
12-hLO inh = 12-hLO (ALOX12) enzyme inhibition; AID 1452; Potency, µM (series often up to 57.1 µM), inactives show at the top dose activity change, negative = inhibition, usual class: inhibitors; purified 12-hLO, xylenol orange hydroperoxide absorbance; hit rate 0.12% among 150,000; P18054; also: potency is read from the fitted curve at half-maximal effect; nearly all actives have a fitted effect of over 55% in size
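Hydroperoxide output read as Fe(III)-xylenol orange absorbance, 573-to-405 nm ratio, after 30 min reaction with 40 uM arachidonic acid. Enzyme: 150 nM purified human 12hLO, 15 min compound preincubation; 25 mM Hepes pH 7.0, room temperature.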
IMPase Li inh = IMPase inhibition in cells with lithium potentiation; AID 1457; hit rate 0.35% among 210,000; Potency, µM (top dose mostly 59.4 µM), inactives show at the highest dose activity, negative = IMPase inhibition, hits mostly inhibitors; CHO-M1 cells, IP1 TR-FRET (IP-One), carbachol + lithium;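 also: IP1 builds up when IMPase is blocked and the TR-FRET signal falls; potency is read from the fitted curve at half-maximal effect; plate controls were basal vehicle for no effect and high inhibitor control for full effect; nearly all actives have a fitted effect of over 50% in size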
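CHO cells stably expressing M1 receptor (2000/well, cultured 16–30 h) treated 30 min at 37C with compound plus low lithium. Cytosolic IP1 by TR-FRET (665/620 ratio and 620 channel) after 10 min lysis; AC50 by Hill fit.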
IMPase cell inh = membrane-permeable compound that blocks inositol monophosphatase | P97697 | CHO-M1 cells, IP1 accumulation, HTRF TR-FRET ratio | inhibition (IP1 accumulation), % at 46.1 µM | 120,000 tested, under 10 active; active = well fitted curve in the direction sought with a large enough effect in the signal ratio, not every such curve was filed as active; inconclusive = small, poorly fitted or top-dose-only effect, or a change in a side signal; inactive = no such curve, though single readings can be large or run the other way; the % refers to the signal ratio;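 also: cells stimulated with carbachol in lithium chloride buffer; plate controls were DMSO basal wells for no effect and reference inhibitor wells for full effect; higher means more IMPase inhibition seen as more IP1 and lower FRET ratio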
Target sequence (P97697 whole entry, looked up): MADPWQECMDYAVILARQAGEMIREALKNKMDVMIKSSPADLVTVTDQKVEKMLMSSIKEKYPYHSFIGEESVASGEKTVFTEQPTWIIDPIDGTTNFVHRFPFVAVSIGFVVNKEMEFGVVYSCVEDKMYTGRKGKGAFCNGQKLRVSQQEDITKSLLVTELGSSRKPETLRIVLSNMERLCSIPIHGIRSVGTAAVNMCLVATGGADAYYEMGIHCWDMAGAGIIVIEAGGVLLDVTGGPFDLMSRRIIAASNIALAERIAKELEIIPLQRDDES
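The IP-One HTRF competitive assay in carbachol-stimulated CHO-M1 cells quantifies cellular IP1. Compounds spanned up to 46 uM final, and activity is expressed as AC50 from concentration-response fits of the ratio and donor data.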
PNC assembly inh = blocks assembly of the perinucleolar compartment | AID 2417 | hit rate 3.1% among 140,000 | activity change (PNC), negative = inhibition, % at 10 µM | PC3M PTB-GFP, PNC prevalence imaging, 16 h; hits give low values;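 active = readout at or below -70, meaning at least 70% loss of cells showing the perinucleolar compartment, a nuclear body marking cancer cells; inconclusive = readout between -30 and a set limit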;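 also: plate controls were DMSO wells for no effect and camptothecin positive control wells for full effect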
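PC3M cells stably expressing PTB-GFP, 750–1000 cells/well, treated 16 h at 37 °C with compound (23 nl of library stock), in duplicate. After paraformaldehyde fixation and Hoechst stain, imaged at 20x; PNC prevalence scored by image analysis.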
ALOX15B inhib = blocks human 15-lipoxygenase 2 activity. purified 15hLO-2, xylenol orange hydroperoxide absorbance. Potency, µM (doses to about 57.1 µM), inactives show at the highest dose activity change, negative = inhibition, most hits filed as inhibitors. hit rate 0.56% among 110,000. O15296. AID 881; also: potency is read from the fitted curve at half-maximal effect; nearly all actives have a fitted effect of over 60% in size
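Purified human 15hLO-2 (50 nM final) preincubated with compounds 15 min at room temperature in 25 mM Hepes pH 7.5, 0.01% Triton X-100, then 45 uM arachidonic acid added for 90 min; hydroperoxide detected via ferrous/xylenol orange, 573/405 nm absorbance ratio.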
HPGD inh = blocks human HPGD enzyme activity | P15428 | purified HPGD, NADH fluorescence kinetic, PGE2 substrate | Potency, µM, for inactives: at the highest dose activity change, negative = inhibition, most hits filed as inhibitors | hit rate 4.3% among 150,000 | AID 894; active = well fitted inhibition curve with a large enough effect, not every such curve was filed as active; inconclusive = small, poorly fitted or top-dose-only effect, or another doubt; inactive = no such curve, though single readings can be large or run the other way; also: potency is read from the fitted curve at half-maximal effect
Target sequence (P15428 whole entry, looked up): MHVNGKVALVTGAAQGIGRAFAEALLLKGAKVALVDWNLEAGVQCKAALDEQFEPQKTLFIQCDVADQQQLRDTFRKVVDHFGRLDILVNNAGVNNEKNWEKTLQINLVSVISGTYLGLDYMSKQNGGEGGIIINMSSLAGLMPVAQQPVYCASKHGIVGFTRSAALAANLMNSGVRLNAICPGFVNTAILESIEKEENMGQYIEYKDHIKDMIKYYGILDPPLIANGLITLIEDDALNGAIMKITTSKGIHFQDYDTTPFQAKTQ
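NADH formation kinetics: reaction with 30 uM PGE2 and 1 mM NAD+ (final), 20 nM enzyme, Tris-HCl pH 8 with Tween 20, after 15 min compound preincubation at room temperature. Fluorescence change, last versus first of five reads.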
* = called active by the depositor; ? = inconclusive; . = not tested or not shown; [ ] = dose if it differs, or a comment. The list is not random: actives were taken first. Their share in the collection is about 5.4%. Unless noted, calls follow the shape of the dose curve; as a rule, active = well fitted curve in the direction sought with a large enough effect; inconclusive = small, poorly fitted or top-dose-only effect, or another doubt; inactive = no such curve, though single readings can be large; an effect the other way counts as inactive or inconclusive. Unless noted, % is scaled to controls: 0 for no effect and ±100 for the full control effect.

SMILES	12-hLO inh	IMPase Li inh	IMPase cell inh	PNC assembly inh	ALOX15B inhib	HPGD inh
Cc1ccc(CNC(=O)COc2ccc(C(=O)c3ccc(F)cc3)cc2)cc1	-2.0%	1.1%	-6.1	-20.3	.	39.8µM*
CCN(CC)c1ccc2c(c1)OC(N)=C(C#N)C2c1cccnc1 (stereo not given)	6.2%	7.5%[38.3 µM]	12.1	-99.0*	3.3%	-5.2%
c1ccc(C(c2cccc3c2ccc2ccccc23)[C@H](c2ccccc2)c2cccc3c2ccc2ccccc23)cc1 (stereo not given in full)	.	2.9%	.	.	.	-13.6%
O=C(c1ccccc1[N+](=O)[O-])N1CCc2ccccc2C1	4.4%	2.3%	.	5.3	.	12.6µM*
CCOC(=O)c1c(NS(=O)(=O)c2cccc(OC)c2)sc2c1CCC2	-13.3%	19.8%[38.3 µM]	15.0	?	0.5%	35.5µM*
COc1c(-c2coc3cc4c(cc3c2=O)CC(O)C(C)(C)O4)ccc2c1C=CC(C)(C)O2 (stereo not given)	-20.0%	17.1%	.	.	?	15.8µM*
Cc1[nH]n(-c2ccccc2)c(=O)c1C(C[N+](=O)[O-])c1ccc(Cl)cc1 (stereo not given)	-8.1%	20.4%	.	12.8	.	28.2µM*
COc1c(-c2coc3cc4c(cc3c2=O)CC(OC(C)=O)C(C)(C)O4)ccc2c1C=CC(C)(C)O2 (stereo not given)	-3.4%	27.5%	.	.	-7.2%	-7.9%
O=C(O)c1[nH]c(=O)[nH]c(=O)c1CN1CCCCC1	-3.4%[11.4 µM]	0.9%	.	.	1.9%[11.4 µM]	-10.0%
COC(=O)[C@@H]1C[C@@H]2CC[C@@H](O)C[C@@H]2N1CC1CCCCC1	-10.2%	1.7%	.	.	-9.5%	-14.6%
Cc1cc(-n2c(C)cc(C(=O)CN3C(=O)NC4(CCCCC4)C3=O)c2C)no1	-0.7%	8.6%	-0.2	?	-2.2%	-11.1%
O=C(/C=C/c1ccccc1)NCCSCc1ccccc1Cl	-0.8%	22.0%	-2.0	-91.1*	-4.3%	10µM*
Cc1ccc(S(=O)(=O)N2CCN(CC(=O)N(CC(C)C)c3c(N)n(CC(C)C)c(=O)[nH]c3=O)CC2)c(C)c1	-6.3%	2.8%	-2.6	-97.6*	.	-7.5%
Cc1nnc(SCC(=O)NC23CC4CC(CC(C4)C2)C3)s1	.	5.1%	.	.	.	.
COc1ccc(/C=N/n2c(-c3cccs3)n[nH]c2=S)cc1	-17.4%	-1.9%[38.3 µM]	4.4	23.4	?	3.98µM*
Cn1c(CCNC(=O)c2ccco2)nc2cc(NC(=O)C3CCCCC3)ccc21	-2.1%	5.2%	6.9	-113.8*	.	4.1%
CS(=O)(=O)N1CCc2cc(C(=O)N3CCCCC3)ccc21	24.8%	-0.5%	-2.4	-0.6	.	3.16µM*
COc1cc2c(cc1OC)CN(Cc1nc3ccsc3c(=O)[nH]1)CC2	10.6%	17.7%[38.3 µM]	-4.3	-83.4*	11.1%	?
C[C@@]12C[C@H](O)C3[C@H](CCC4=CC(=O)CC[C@]43C)[C@H]1CC[C@@H]2c1csc(N)n1 (stereo not given in full)	.	13.6%	.	.	.	-3.2%
C=CCN(CC=C)C(=S)NC(=O)c1ccc(OC)c(Br)c1	-15.1%	-2.5%[38.3 µM]	-4.8	-85.7*	-6.0%	-14.6%
Nc1nc2c(c(=O)[nH]1)CN(CCCN1CCOCC1)CN2	5.7%[11.4 µM]	0.3%	.	.	-2.0%[11.4 µM]	-10.7%
CCCn1c(-c2ccc(F)cc2)nc2c(N3CCCN(Cc4ccccc4)CC3)nc(C)nc21	-8.3%	3.7%	.	.	26.2%	?
O=C(Oc1ccc2[nH]cc(CCN3C(=O)c4ccccc4C3=O)c2c1)c1ccco1	-14.2%	3.0%[38.3 µM]	0.1	9.0	-13.7%	-15.7%
O=c1cc(N2CCc3ccccc32)[nH]c(=O)n1-c1ccc(Br)cc1	-7.8%	20.0%[38.3 µM]	3.7	-13.5	-4.7%	28.2µM*
CCOC(=O)C1CCN(C(=O)COc2ccc(Cl)cc2Cl)CC1	-10.4%	5.7%[38.3 µM]	4.8	-7.3	-10.4%	-0.9%
SMILES	12-hLO inh	IMPase Li inh	IMPase cell inh	PNC assembly inh	ALOX15B inhib	HPGD inh
O=C(C1CCCN(S(=O)(=O)c2cccc3nonc23)C1)N1CCN(c2ccccc2Cl)CC1 (stereo not given)	4.0%	5.6%	-1.7	-20.7	.	14.1µM*
Fc1cccc(C[n+]2csc3ccccc32)c1	-20.9%	20.8%[38.3 µM]	11.7	32.4	.	3.98µM*
CS[C@]12C(=O)C[C@]3(C)[C@@H](CC[C@@]3(O)C(=O)CO)[C@@H]1CCC1=CC(=O)CC[C@]12C	1.3%[11.4 µM]	2.9%	.	.	-5.3%[11.4 µM]	-2.7%
O=C(NCc1cccs1)C1CCC(CNS(=O)(=O)c2cccc3nsnc23)CC1 (stereo not given)	-5.1%	6.6%[38.3 µM]	1.3	?	1.3%	-23.9%
CCSC1=C(C#N)C(c2ccc3c(c2)OCO3)C2=C(CCCC2=O)N1 (stereo not given)	2.6%	11.4%[38.3 µM]	1.8	1.0	-12.8%	14.1µM*
CC(=O)c1sc(Nc2ccccn2)nc1C	-2.1%	14.1µM*	?	?	9.2%	-17.1%
